The supplement of paper PMC6555819

Tests used:
Assay in all cases: PBM binding z-score (relative to random genomic background probes); higher = stronger binding; sequences stand for … in GC…GCGATTGACAGCGTAGAATGAAGG
[1] = system: RARb homodimer (NR concentration 270 nM)
Outline: (§1)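 Ligand-free nuclear receptor dimers were applied to custom Agilent 4×180K protein-binding microarrays whose double-stranded probes carried direct-repeat seeds, single-nucleotide variants, half-site ablations and random human genomic background sequences in 34-nt variable regions. Incubation lasted 1 h. Binding z-scores were computed against the random background probes from regression-normalized fluorescence.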

[2] = system: RARg:RXRa (NR concentration 270 nM, RXRa partner concentration 90 nM)
Outline: as §1

[3] = system: RARg homodimer (NR concentration 270 nM)
Outline: as §1

[4] = system: RXRa DBDmut IVT, anti-RXR (DBD mutation: RXRa K156A/R161A, NR concentration 90 nM)
Outline: as §1

[5] = system: RXRa homodimer (NR concentration 180 nM)
Outline: as §1

[6] = system: THRa:RXRa (NR concentration 90 nM, RXRa partner concentration 90 nM)
Outline: as §1

[7] = system: THRa homodimer (NR concentration 90 nM)
Outline: as §1

[8] = system: VDR homodimer (NR concentration 270 nM)
Outline: as §1

Row | Sequence | PBM binding z-score [1] | PBM binding z-score [2] | PBM binding z-score [3] | PBM binding z-score [4] | PBM binding z-score [5] | PBM binding z-score [6] | PBM binding z-score [7] | PBM binding z-score [8]
1 | ATATGTACGTTAGCTGGGGTCATTCAGACTAGGC | 3.2 | 3.67 | 2.5 | 2.23 | 5.37 | 4.01 | 3.2 | 5.16
2 | CCTCGGAGGACAACAGGAGGTCAGAGTTGCCAGA | 3.77 | 3.42 | 3.26 | 0.349 | 2 | 3.08 | 1.6 | 1.5
3 | CGACCTAGGTCAGAACAGGACAGTGAAGGATGAT | 2.62 | 3.3 | 4.04 | 0.773 | 2.21 | 3.83 | 0.505 | 0.303
4 | CCTACTGGGCCAAGGTCATTGAACAGTCAAAGCA | 3.4 | 3.82 | 3.72 | 0.677 | 3.68 | 3.5 | 2.14 | 2.77
5 | AGTCAAAGTTCATCTAGGTAACGTACGATATGCT | 3.93 | 5.49 | 5.82 | 4.69 | 4.69 | 3.28 | 0.448 | 5.04
6 | CGAACTAGGCCAGAACAGGACAGTGAAGGATGAT | 0.156 | 0.158 | 0.409 | 0.019 | 0.291 | 0.634 | -0.576 | -0.245
7 | CCTACTGGCCCACGAAAGGTCATTGATTCAGTGA | 4.47 | 4.32 | 3.95 | 0.693 | 4.79 | 3.02 | 1.16 | 2.69
8 | ATCGAAAGGTCGTGAGCTGAGTATACAGAAAGGC | 2.17 | 4.41 | 3.74 | 0.921 | 5.11 | 2.31 | -0.456 | 0.299
9 | GCGACTGGGGCATCAGCAGGTTACCATCACTTAA | 0.92 | 0.879 | 0.45 | -0.0239 | 0.259 | 0.783 | 0.0403 | -0.183
10 | CAGCCTAGGTCAGGGCCAGTATGGGAGGAACGTT | 2.38 | 3.22 | 3.76 | -0.69 | 1.38 | 1.95 | 0.312 | -0.378
11 | TTACCAAGGTGAAACGTCGTTGATGCACGCCTTG | 0.238 | 0.69 | 0.555 | 0.0137 | 1.01 | 1.59 | 0.421 | -0.415
12 | ACTCGGAGGACAAAGGTCAGACCTACGCCAGTGA | 4.02 | 6.08 | 5.29 | 1.23 | 5.81 | 3.5 | 0.604 | 1.81
13 | ATCGAAAGGTCGTGAGGTGAGCATACAGAAAGGC | 3.19 | 4.58 | 4.26 | 1.12 | 5.3 | 3.45 | 1.68 | 0.917
14 | CGAACTAGGGCAAGGACAGTGAATCTCCGCACGC | 0.945 | 0.544 | 1.17 | 0.123 | 0.145 | 1.09 | 0.786 | 0.0219
15 | CCTTACGGGTCACTCCAGGTTATAGGATCGGAGT | 3.21 | 4.55 | 4.56 | 1.45 | 4.79 | 4.95 | 0.641 | 1.51
16 | CTCGAAAGGTCGGATGAGGTGAGTATACGGATAA | 2.69 | 3.2 | 3.26 | 0.982 | 2.94 | 5.16 | 1.3 | 0.327
17 | TAGCCTAGGTCATGGGCCAGAATACCACGCGAAC | 2.86 | 4.27 | 4.29 | 0.064 | 3.81 | 2.89 | 1.07 | -0.109
18 | TTACCATGGTGAGCTGAGGTCGTTGATCCAACTC | 0.61 | 0.0619 | -0.479 | -0.0297 | 0.594 | 2.81 | 1.14 | 1.7
19 | CGAACTAGGTCGTTGACAGGACAGTGAATAGTAA | 0.711 | 1.6 | 1.2 | 1.18 | 0.488 | 1.33 | 0.0428 | 0.716
20 | GCGACTGGGGAATCAGCAGGTTACCATAACTTAA | 0.164 | -0.241 | -0.452 | -0.352 | 0.0152 | 0.249 | -0.272 | -0.345
21 | ACTAGTAGGCCAAGTTTGGGTCACTCAAACAAAG | 2.48 | 2.53 | 2.16 | 0.0627 | 1.15 | 2.6 | 1.31 | 0.613
22 | CGAACTAGGTCATTGATAGGACAGTGAATAGTAA | 2.83 | 4.58 | 4.22 | 2.29 | 2.34 | 2.61 | 0.97 | 1.35
23 | TCATATAGGTAAATGCTAGGTGAAAGGCCGATCT | 0.766 | 0.683 | 0.329 | 1.57 | 0.896 | 1.53 | 0.386 | 0.46
24 | CCTTACGGGTCAAGGTTATAGCTCGGGTGGTACG | 3.57 | 4.65 | 4.28 | 0.811 | 4.81 | 3.01 | 1.1 | 1.18
25 | CCGACTGGCGCAAAGGTTACCATACTCAGTACGA | 1.81 | 1.62 | 0.821 | 0.55 | 2.11 | 1.35 | -0.0334 | -0.00484
26 | GCTACCAGGCCATTTGGGTCACTCAATGACGGGC | 2.15 | 1.21 | 1.57 | 0.386 | 0.86 | 2.21 | 1.39 | 0.491
